Experimental data: PubChem BioAssay (NCATS)
Several values for one entry are separate records, joined by “and”; a condition that tells them apart may be missing. Identical values can stand only once. Records with an inconclusive call do not appear. Activity calls are given as the source filed them. Unless noted, calls come from the whole dose curve; as a rule, active = well fitted curve in the direction sought with a large enough effect in the repeat runs; inconclusive = weak or mixed curves; inactive = no such curve, though single readings can be large; an effect the other way counts as inactive or inconclusive. Numbered stars: 1 amine (or outer) side, 2 acyl side, 3 side chain; on linkers, the order of the positions; unused ones are H or OH. Bridge positions count the residues as written; N and C are the ends. Square brackets hold non-standard residues; d marks the D form. Peptide text beside a SMILES is read from it. I, II: the chains in the order shown. Actinocin(9to1) = Cc1c2oc3c(C)ccc(C(=O)[*:1])c3nc-2c(C(=O)[*:2])c(N)c1=O; NMeV = CN[C@H](C(=O)O)C(C)C; Sar = CNCC(=O)O

target: Cytochrome P450 2D6 (Homo sapiens) (UniProt P10635); assay: Cytochrome P450 family 2 subfamily D member 6 (CYP2D6) small molecule antagonists: luciferase biochemical (cell-free) qHTS assay (AID 1645840); details: P450-Glo CYP2D6 enzyme, luciferin luminescence, 1 h; series mostly up to 57.4 µM; note: nearly all actives have a fitted effect of over 55% in size
Sequence (P10635 whole entry, looked up): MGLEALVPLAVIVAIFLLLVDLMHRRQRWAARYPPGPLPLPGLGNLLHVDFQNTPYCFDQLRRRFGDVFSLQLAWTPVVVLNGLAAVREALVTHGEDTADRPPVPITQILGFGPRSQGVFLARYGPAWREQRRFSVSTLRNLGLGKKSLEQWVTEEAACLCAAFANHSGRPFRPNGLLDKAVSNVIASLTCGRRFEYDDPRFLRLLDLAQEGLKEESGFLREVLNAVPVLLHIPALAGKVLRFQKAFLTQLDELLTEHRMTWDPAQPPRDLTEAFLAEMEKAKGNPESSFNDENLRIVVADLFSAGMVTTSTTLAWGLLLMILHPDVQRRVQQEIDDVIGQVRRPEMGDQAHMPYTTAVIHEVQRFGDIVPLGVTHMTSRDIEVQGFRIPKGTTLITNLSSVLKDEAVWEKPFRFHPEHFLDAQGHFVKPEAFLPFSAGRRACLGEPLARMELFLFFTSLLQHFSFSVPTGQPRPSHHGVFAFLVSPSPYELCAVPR
Procedure, shortened: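 P450-Glo CYP2D6 system: proluciferin substrate converted by enzyme to luciferin, read by luminescence proportional to activity. Enzyme-substrate mix with compound 10 min at room temperature, then NADPH regeneration 1 h before detection reagent.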
Potency is the fitted concentration of half-maximal effect.

Q: With `O=C(NC(O)C(Cl)(Cl)Cl)NC(O)C(Cl)(Cl)Cl` (configuration not stated) as the compound, how does the Potency read?
A: The Potency was “inactive”.

Q: Which Potency does the source give for `O=C(O)c1ccc2[nH]cc(CCCCN3CC=C(c4ccccc4)CC3)c2c1` here?
A: Its Potency is 15500 nM (active).

Q: With `NP(N)(=O)NC(=O)c1ccc(F)cc1` as the compound, how does the Potency read?
A: The Potency was “inactive”.

target: Cytochrome P450 2C9 (Homo sapiens) (UniProt P11712); assay: Cytochrome P450 family 2 subfamily C member 9 (CYP2C9) small molecule antagonists: luciferase biochemical (cell-free) qHTS assay (AID 1645842); details: P450-Glo CYP2C9 enzyme assay, luciferin luminescence; series mostly up to 57.4 µM; note: nearly all actives have a fitted effect of over 55% in size
Sequence (P11712 whole entry, looked up): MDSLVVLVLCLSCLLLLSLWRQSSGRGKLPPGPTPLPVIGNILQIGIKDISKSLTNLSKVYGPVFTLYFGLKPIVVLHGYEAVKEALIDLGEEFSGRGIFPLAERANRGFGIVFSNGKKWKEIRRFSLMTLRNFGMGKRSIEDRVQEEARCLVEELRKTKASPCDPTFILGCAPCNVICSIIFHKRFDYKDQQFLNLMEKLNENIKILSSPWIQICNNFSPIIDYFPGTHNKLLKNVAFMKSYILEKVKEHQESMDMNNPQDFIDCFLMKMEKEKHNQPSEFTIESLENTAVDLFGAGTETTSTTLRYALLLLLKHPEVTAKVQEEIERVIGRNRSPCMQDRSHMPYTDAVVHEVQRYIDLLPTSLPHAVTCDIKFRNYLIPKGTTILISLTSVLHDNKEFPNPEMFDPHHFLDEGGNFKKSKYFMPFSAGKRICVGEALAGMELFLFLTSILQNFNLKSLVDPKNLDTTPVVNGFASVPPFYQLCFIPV
Procedure, shortened: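 P450-Glo CYP2C9 system: proluciferin substrate with enzyme in mix containing 0.4% BSA, 10 min at room temperature, then NADPH regeneration solution added and incubated 1 h at 37C. Detection reagent stopped reaction; luminescence read after 20 min as RLU.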

Q: With `O=C1CC[C@@]2(O)[C@H]3Cc4ccc(O)c5c4[C@@]2(CCN3CC2CC2)[C@H]1O5` as the compound, how does the Potency read?
A: Its Potency is “inactive”.

Q: With `Clc1ccc(CCC(Cn2ccnc2)Sc2c(Cl)cccc2Cl)cc1` (configuration not stated) as the compound, how does the Potency read?
A: The Potency was 0.0123 µM (active).

Q: For `CCOP(=S)(OCC)Oc1cc(C)nc(C(C)C)n1`, which Potency is on record?
A: Its Potency is 1.95 µM (active).

Q: For `CC(C)(C)CC(C)(C)c1ccc(O)cc1`, which Potency is on record?
A: Its Potency is 11.9 µM (active) and 15.5 µM (active).

Q: Which Potency does the source give for `c1ccc(C2CC2)c(OCC2=NCCN2)c1` here?
A: Its Potency is “inactive”.

Q: For `CC(C)(C)NCC(O)c1cc(Cl)c(N)c(Cl)c1` (configuration not stated), which Potency is on record?
A: The Potency was “inactive”.

Q: With `CC(C)=CCOc1c2occc2cc2ccc(=O)oc12` as the compound, how does the Potency read?
A: The Potency was 0.347 µM (active).

Q: Which Potency does the source give for `CC1NCCOC1c1ccccc1` (configuration not stated) here?
A: Its Potency is “inactive”.

Q: For `C[C@H]1O[C@@H](O[C@H]2[C@@H](O)C[C@H](O[C@H]3[C@@H](O)C[C@H](O[C@H]4CC[C@@]5(C)[C@H](CC[C@@H]6[C@@H]5CC[C@]5(C)[C@@H](C7=CC(=O)OC7)CC[C@]65O)C4)O[C@@H]3C)O[C@@H]2C)C[C@H](O)[C@@H]1O`, which Potency is on record?
A: Its Potency is “inactive”.

Q: Which Potency does the source give for `COc1ccc2c(c1OC)CN1CCc3cc4c(cc3C1C2)OCO4` (configuration not stated) here?
A: The Potency was 19.5 µM (active).

Q: For `O=c1oc2ccccc2c(O)c1C(CC(O)c1ccc(-c2ccc(Br)cc2)cc1)c1ccccc1` (configuration not stated), which Potency is on record?
A: Its Potency is 4.36 µM (active).

Q: With `CCCC1CCCCN1` (configuration not stated) as the compound, how does the Potency read?
A: The Potency was “inactive”.

Q: For `C=CCN1CC[C@]23c4c5ccc(O)c4O[C@H]2C(=O)CC[C@@]3(O)[C@H]1C5`, which Potency is on record?
A: Its Potency is “inactive”.

Q: Which Potency does the source give for `O=C(NC(O)C(Cl)(Cl)Cl)NC(O)C(Cl)(Cl)Cl` (configuration not stated) here?
A: Its Potency is “inactive”.

Q: Which Potency does the source give for `O=C(O)c1ccc2[nH]cc(CCCCN3CC=C(c4ccccc4)CC3)c2c1` here?
A: Its Potency is “inactive”.

Q: Which Potency does the source give for `NP(N)(=O)NC(=O)c1ccc(F)cc1` here?
A: Its Potency is “inactive”.

Q: For `CN1C[C@H](CNC(=O)OCc2ccccc2)C[C@@H]2c3cccc4c3c(cn4C)C[C@H]21`, which Potency is on record?
A: Its Potency is “inactive”.

tested on: not listed separately; assay: Confirmatory qHTS to identify inhibitors of SARS-CoV-2 cell entry (AID 1645844; calls by dose curve; note: nearly all actives have a fitted effect of over 45% in size); details: SARS-CoV-2 pseudotyped particle cell entry, luciferase; series mostly up to 57.2 µM
Procedure, shortened: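 HEK293-ACE2, overnight seeding; cpd 1 h, 37C/5% CO2; + SARS-CoV-2-S MLV PP (Wuhan-Hu-1, ΔC19); 48 h; Bright-Glo luminescence. Data normalised to S PP and bald PP wells.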

Q: For `CC(CN1c2ccccc2Sc2ccccc21)N(C)C` (configuration not stated), which Potency is on record?
A: Its Potency is 13600 nM (active).

Q: With `N[C@@H](Cc1ccc(N(CCCl)CCCl)cc1)C(=O)O` as the compound, how does the Potency read?
A: The Potency was 681 nM (active).

Q: For `CCCc1cc(=O)[nH]c(=S)[nH]1`, which Potency is on record?
A: The Potency was “inactive”.

Q: For `Cc1cn([C@H]2C[C@H](N=[N+]=[N-])[C@@H](CO)O2)c(=O)[nH]c1=O`, which Potency is on record?
A: The Potency was 541 nM (active).

Q: For `COc1c(C)c2c(c(O)c1C/C=C(\C)CCC(=O)O)C(=O)OC2`, which Potency is on record?
A: Its Potency is 607 nM (active).

Q: With `COC(=O)Nc1nc2ccc(C(=O)c3cccs3)cc2[nH]1` as the compound, how does the Potency read?
A: The Potency was 215 nM (active).

Q: For `Cc1c2oc3c(C)ccc(C(=O)N[C@@H]4C(=O)N[C@H](C(C)C)C(=O)N5CCC[C@H]5C(=O)N(C)CC(=O)N(C)[C@@H](C(C)C)C(=O)O[C@@H]4C)c3nc-2c(C(=O)N[C@@H]2C(=O)N[C@H](C(C)C)C(=O)N3CCC[C@H]3C(=O)N(C)CC(=O)N(C)[C@@H](C(C)C)C(=O)O[C@@H]2C)c(N)c1=O` (I: T[dV]P[Sar][NMeV] / II: T[dV]P[Sar][NMeV]; ester I:1-I:C, II:1-II:C; linker I:N-II:N via Actinocin(9to1)), which Potency is on record?
A: Its Potency is 76.4 nM (active).

Q: For `COC(c1ccccc1)(c1ccccc1)[C@H](Oc1nc(C)cc(C)n1)C(=O)O`, which Potency is on record?
A: Its Potency is “inactive”.

Q: Which Potency does the source give for `Clc1ccc(COC(Cn2ccnc2)c2ccc(Cl)cc2Cl)cc1` (configuration not stated) here?
A: Its Potency is 9610 nM (active).

Q: With `CN1CCC(=C2c3ccccc3C=Cc3ccccc32)CC1` as the compound, how does the Potency read?
A: The Potency was 8570 nM (active).

Q: With `C=C(CC)C(=O)c1ccc(OCC(=O)O)c(Cl)c1Cl` as the compound, how does the Potency read?
A: Its Potency is 8570 nM (active).

Q: Which Potency does the source give for `CC[C@]1(O)C[C@@H]2CN(CCc3c([nH]c4ccccc34)[C@@](C(=O)OC)(c3cc4c(cc3OC)N(C)[C@H]3[C@@](O)(C(=O)OC)[C@H](OC(C)=O)[C@]5(CC)C=CCN6CC[C@]43[C@@H]65)C2)C1` here?
A: The Potency was 76.4 nM (active).

Q: For `CC(C)(C)C(=O)OCOP(=O)(COCCn1cnc2c(N)ncnc21)OCOC(=O)C(C)(C)C`, which Potency is on record?
A: The Potency was 8.6 nM (active).

Q: For `COc1c(C)c2c(c(O)c1C/C=C(\C)CCC(=O)OCCN1CCOCC1)C(=O)OC2`, which Potency is on record?
A: The Potency was 76.4 nM (active).

Q: Which Potency does the source give for `CCc1c2c(nc3ccc(OC(=O)N4CCC(N5CCCCC5)CC4)cc13)-c1cc3c(c(=O)n1C2)COC(=O)[C@]3(O)CC` here?
A: Its Potency is 136 nM (active).

Q: With `CO[C@@H](C(=O)N1Cc2[nH]nc(NC(=O)c3ccc(N4CCN(C)CC4)cc3)c2C1)c1ccccc1` as the compound, how does the Potency read?
A: The Potency was 482 nM (active).

Q: Which Potency does the source give for `CCC1=C[C@@H]2CN(C1)Cc1c([nH]c3ccccc13)[C@@](C(=O)OC)(c1cc3c(cc1OC)N(C)[C@H]1[C@@](O)(C(=O)OC)[C@H](OC(C)=O)[C@]4(CC)C=CCN5CC[C@]31[C@@H]54)C2` here?
A: Its Potency is 1480 nM (active).
